FECH inh – blocks human mitochondrial ferrochelatase activity; purified FECH, Ni-mesoporphyrin absorbance 550 nm; calls only at 10 µM (by protocol); 20,000 compounds, 3.3% hits; AID 1671448;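 active means enzyme reaction rate more than 3 SD below the solvent-only control wells on the same plate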;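 further: lower slope than DMSO wells means FECH inhibition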
Target sequence (P22830 whole entry, looked up): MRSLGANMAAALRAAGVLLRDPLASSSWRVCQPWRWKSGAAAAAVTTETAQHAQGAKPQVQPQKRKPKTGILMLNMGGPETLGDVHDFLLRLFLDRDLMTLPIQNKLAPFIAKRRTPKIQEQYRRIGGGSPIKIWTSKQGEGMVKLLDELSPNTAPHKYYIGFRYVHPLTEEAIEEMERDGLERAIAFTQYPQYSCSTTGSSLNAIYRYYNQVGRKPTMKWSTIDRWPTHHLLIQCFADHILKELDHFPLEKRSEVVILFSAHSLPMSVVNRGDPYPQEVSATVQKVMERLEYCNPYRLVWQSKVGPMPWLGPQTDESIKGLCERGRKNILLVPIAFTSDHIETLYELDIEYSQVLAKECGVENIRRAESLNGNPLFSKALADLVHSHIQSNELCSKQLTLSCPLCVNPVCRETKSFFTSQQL
Active calls of the source: *. The entries come from a sample that favours hits as a whole.

How did CCC(=O)Nc1nc2n(n1)C(c1ccccc1Cl)C=C(c1ccc(Cl)cc1)N2 (stereo not given) do in these assays?
FECH inh: inactive

What do the screens show for `CNCC(=O)N(C)CCc1nc2ccc(OC)cc2[nH]1`?
FECH inh: inactive

Results for CCc1c(C)nc2ncnn2c1Sc1ccc(NC(C)=O)cc1 ?
FECH inh: inactive

How did C=CCc1cc(CN2CCN(c3ccncc3)CC2)ccc1OC do in these assays?
FECH inh: inactive

How did Cc1cc(C)cc(S(=O)(=O)Nc2cnc(N(CC(C)C)CC(C)C)c(C(=O)O)c2)c1 do in these assays?
FECH inh: inactive

How did CCCC1C=CCN1c1ncnc2sc3c(c12)CCNC3 (stereo not given) do in these assays?
FECH inh: active

What do the screens show for `CCc1cccc(C)c1NC(=O)CN1CCCN(Cc2cccc(C)c2)S1(=O)=O`?
FECH inh: active

Results for CCOC(=O)C(=O)Nc1cc(C)nn1-c1ncnc2c1cnn2-c1ccc(F)cc1 ?
FECH inh: inactive

What do the screens show for `COC(=O)C1CCN(S(=O)(=O)c2cc(N3C(=O)CCS3(=O)=O)ccc2C)CC1`?
FECH inh: active

How did COc1ccc(-c2noc(CSCC(=O)Nc3cccc(SC)c3)n2)cc1OC do in these assays?
FECH inh: inactive

What do the screens show for `O=c1cc(CNc2ccccc2F)nc2nc(NCc3ccccc3)[nH]n12`?
FECH inh: inactive

Results for COc1cccc(C(=O)Nc2cccc(OCc3cc(=O)n4cc(Cl)ccc4n3)c2)c1 ?
FECH inh: inactive

How did CCOc1c(C)cc(S(=O)(=O)N2CCN(c3nc(C)cc(Nc4ccc(OC)cc4)n3)CC2)cc1C do in these assays?
FECH inh: inactive

How did CCCc1cc(Sc2ccc(NC(=O)c3ccc(OC)c(OC)c3)cc2)n2ncnc2n1 do in these assays?
FECH inh: inactive

Results for Cc1ccc(NC(=O)N2CCC(n3cnc4cccnc43)CC2)cc1 ?
FECH inh: inactive

How did Cc1ccc(Cn2c(CNC(=O)c3ccncc3)nc3cccnc32)cc1 do in these assays?
FECH inh: inactive

How did CCC(C(=O)Nc1ccc(Nc2nc(C)cc(N(C)C)n2)cc1)c1ccccc1 (stereo not given) do in these assays?
FECH inh: active

How did CCCCOCc1n[nH]c(Cc2ccccc2)n1 do in these assays?
FECH inh: inactive

How did CCc1cc(Sc2ccc(NC(=O)Nc3cccc(SC)c3)cc2)n2nc(C)nc2n1 do in these assays?
FECH inh: inactive

How did CN(C1CCS(=O)(=O)C1)S(=O)(=O)c1ccc(N2C(=O)CCS2(=O)=O)cc1 (stereo not given) do in these assays?
FECH inh: inactive

How did Cn1c(=O)c2c(-c3ccc(Br)cc3)c(Nc3ccccc3)oc2n(C)c1=O do in these assays?
FECH inh: inactive

What do the screens show for `Cc1ccccc1OCC(=O)Nc1ccccc1Sc1c(C)c(C)nc2ncnn12`?
FECH inh: active

Results for O=C(NCCc1ccco1)c1ccc(CN2C(=O)CCn3nccc32)cc1 ?
FECH inh: inactive

How did Cc1ccc(C(=O)Nc2ccc(Nc3nc(C)cc(Nc4ccccc4)n3)cc2)cc1 do in these assays?
FECH inh: inactive

What do the screens show for `COc1ccc(NC(=O)CN2CCN(Cc3ccccc3C)S2(=O)=O)cc1Cl`?
FECH inh: inactive

What do the screens show for `Cc1ccc(N2C(=O)CCS2(=O)=O)cc1S(=O)(=O)Nc1ccccc1F`?
FECH inh: inactive

How did Clc1ccc(CN2CCN(Cc3cnc(N4CCCC4)nc3)CC2)cc1 do in these assays?
FECH inh: inactive

Results for COc1ccc(CC(=O)NCc2nc3cccnc3n2Cc2ccc(OC)cc2)cc1 ?
FECH inh: inactive

Results for Cc1nc(C(C)C)cc(N2CCCC(OCc3ccccn3)C2)n1 (stereo not given) ?
FECH inh: inactive

Results for Cc1cccc(-c2cc(N3CCN(C(=O)Nc4ccc(C)c(C)c4)CC3)ncn2)c1 ?
FECH inh: inactive

Results for COc1ccc(C(=O)Nc2nc3n(n2)C(c2ccccc2)C=C(c2ccccc2)N3)cc1OC (stereo not given) ?
FECH inh: active

How did Cc1cccc(C)c1NCc1cc(=O)n2[nH]c(NCc3ccccc3)nc2n1 do in these assays?
FECH inh: inactive

What do the screens show for `CC(=O)N1CCC(N2CCN(c3nnc(C(F)(F)F)s3)CC2)CC1`?
FECH inh: inactive

What do the screens show for `CCN(CCn1cccn1)C(=O)c1ccc(Cl)s1`?
FECH inh: inactive

How did CCc1cccc(C)c1NC(=O)CN1CCN(Cc2ccccc2C)S1(=O)=O do in these assays?
FECH inh: inactive

What do the screens show for `CCn1c(=O)n(CCOc2ccc(F)cc2)c(=O)c2cnc(-c3ccc(OC)cc3)nc21`?
FECH inh: inactive

Results for CC(C)CNC(=O)c1nc[nH]c1C(=O)N1CCOCC1 ?
FECH inh: inactive

Results for Cc1ccc(NC(=O)CC(=O)NCCSc2nccn2C)c(C)c1 ?
FECH inh: inactive

What do the screens show for `CC(C)c1nccn1Cc1cc(C(=O)NC2CC(C)(C)NC(C)(C)C2)n[nH]1`?
FECH inh: inactive

How did CCc1cc(Sc2ccc(NC(=O)Nc3cccc(C(F)(F)F)c3)cc2)n2nc(C)nc2n1 do in these assays?
FECH inh: inactive

What do the screens show for `Cc1cc(Cl)cc2c(=O)n(CC3(CO)CCC3)cnc12`?
FECH inh: active

How did CCc1ccc2c(c1)-c1ccccc1S(=O)(=O)N2CC(=O)N1CCN(c2ccccc2)CC1 do in these assays?
FECH inh: inactive

Results for O=C(CN1c2ccc(Br)cc2-c2ccccc2S1(=O)=O)NC1CC1 ?
FECH inh: active

How did COc1cccc2ccc(CN3CCN(c4ccc(C(C)=O)cc4)CC3)nc12 do in these assays?
FECH inh: inactive

Results for CCN1C(SCC(=O)Nc2ccccc2F)=NS(=O)(=O)c2ccccc21 ?
FECH inh: active

Results for COc1ccc(CNc2nc3nc(CNc4cccc(Cl)c4)cc(=O)n3[nH]2)cc1 ?
FECH inh: inactive

How did c1cc(CNc2cc(-c3nccnc3N3CCCC3)c3cc[nH]c3n2)ccn1 do in these assays?
FECH inh: inactive

Results for Cc1cccc(CN2CCCN(CC(=O)NCc3ccc(F)cc3)S2(=O)=O)c1 ?
FECH inh: inactive

What do the screens show for `COc1cc(C)ccc1OCCN1CCC2(CC1)c1ccccc1CC2O` (stereo not given)?
FECH inh: inactive

What do the screens show for `Cn1c(=O)n(CCOc2ccccc2)c(=O)c2cnc(-c3cccs3)nc21`?
FECH inh: active

Results for O=C(CCN1CCCCO1)N[C@@H](Cc1c[nH]c2ccccc12)C(=O)O ?
FECH inh: inactive

How did CCCc1cc(=O)n2[nH]c(CNc3ccc(Br)cc3)nc2n1 do in these assays?
FECH inh: active

What do the screens show for `CCOc1ccc(OCC)c(Nc2c(-c3ccc4c(c3)CCCC4)c(=O)c2=O)c1`?
FECH inh: inactive

What do the screens show for `CCOC(=O)c1cc2n(n1)CC(C)(C(=O)NCCC(C)C)N(c1cc(C)cc(C)c1)C2=O` (stereo not given)?
FECH inh: active

How did CCCC(=O)Nc1cccc(OCc2cc(=O)n3cc(Cl)ccc3n2)c1 do in these assays?
FECH inh: inactive

How did CCc1nc2nc(C)[nH]n2c(=O)c1NC(=O)Nc1cc(C)ccc1OC do in these assays?
FECH inh: inactive

Results for COc1ccc(N2C(=O)N(CC(=O)NCCc3ccccc3)c3ccccc3S2(=O)=O)cc1OC ?
FECH inh: inactive

How did CCCc1cc(Sc2ccc(NC(=O)c3ccc(F)cc3)cc2)n2ncnc2n1 do in these assays?
FECH inh: inactive

What do the screens show for `Cc1ccc(C(C(=O)NCc2ccc(-c3noc(C)n3)cc2)N(C)C)cc1` (stereo not given)?
FECH inh: inactive

Bioassay records deposited in PubChem by Corson Lab, School of Medicine, Indiana University.
